Results as given in PubChem BioAssay (Tox21).
Inconclusive results are not listed. Active and inactive are the calls of the source. Unless noted, the call rests on the fitted dose curve; in most records, active means well fitted curve in the direction sought with a large enough effect in the repeat runs; inconclusive means weak or mixed curves; inactive means no such curve, though single readings can be large; an effect the other way counts as inactive or inconclusive.

Columns and labels:
[1] = target: Retinoic acid receptor RXR-alpha (Homo sapiens) (UniProt P19793); experiment: qHTS assay to identify small molecule agonists of the RXR signaling pathway (AID 1159527; calls by dose curve; further: nearly all actives have a fitted effect of over 35% in size); details: HEK293T RXRa-UAS-bla, beta-lactamase ratio, 16 h; series mostly up to 76.8 µM
Retinoic acid receptor RXR-alpha (Homo sapiens), sequence (P19793 whole entry, looked up): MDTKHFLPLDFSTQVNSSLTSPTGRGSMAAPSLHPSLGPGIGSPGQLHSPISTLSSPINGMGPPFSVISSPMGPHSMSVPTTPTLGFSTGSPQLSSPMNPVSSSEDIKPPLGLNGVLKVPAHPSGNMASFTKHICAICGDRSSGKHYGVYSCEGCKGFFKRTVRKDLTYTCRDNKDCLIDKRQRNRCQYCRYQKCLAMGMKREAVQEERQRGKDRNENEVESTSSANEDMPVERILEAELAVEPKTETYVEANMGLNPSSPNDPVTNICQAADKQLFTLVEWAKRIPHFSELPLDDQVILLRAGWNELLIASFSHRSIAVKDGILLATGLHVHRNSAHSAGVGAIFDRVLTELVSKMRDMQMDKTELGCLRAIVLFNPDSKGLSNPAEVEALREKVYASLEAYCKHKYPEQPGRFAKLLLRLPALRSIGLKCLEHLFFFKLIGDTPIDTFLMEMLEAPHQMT
Outline: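 Fluorescence ratio readout (460 vs 530 nm) from GeneBLAzer RXR-alpha HEK 293T cells after 16 hr compound treatment; cells seeded 5 hr beforehand in low-serum, charcoal-stripped medium.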

[2] = qHTS assay to identify small molecule agonists of the RXR signaling pathway - cell viability counter screen (AID 1159529); details: RXR-alpha-bla HEK293T viability, CellTiter-Glo, 16 h; series mostly up to 76.8 µM;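 further: HEK 293T cells carrying an RXR-alpha UAS beta-lactamase reporter; nearly all actives have a fitted effect of over 50% in size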
Outline: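 Viability read-out for the RXR-alpha agonist qHTS: luminescent CellTiter-Glo signal after 30 min at RT. HEK 293T bla reporter cells, 2% charcoal-stripped FBS, 16 hr compound incubation; tetraoctyl ammonium bromide as cytotoxic control.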

[3] = qHTS assay to identify small molecule antagonists of the retinoid acid receptor (RAR) signaling pathway - cell viability counter screen (AID 1159551); details: C3RL4 cells viability, ATP luminescence (CellTiter-Glo), 6 h; series mostly up to 92.4 µM; further: nearly all actives have a fitted effect of over 35% in size
Outline: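 Luminescent ATP quantitation (CellTiter-Glo) gave cell viability in C3RL4 cells exposed to test chemicals for 6 h at 37 C alongside 1 uM final retinol.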

[4] = qHTS assay to identify small molecule antagonists of the retinoic acid receptor (RAR) signaling pathway (AID 1159552; further: nearly all actives have a fitted effect of over 50% in size); details: C3RL4 RARE luciferase reporter, retinol-stimulated, 6 h; series mostly up to 92.4 µM
Outline: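 Using a RARE-driven luciferase construct in C3RL4 cells, retinol at 1 uM final provided the agonist stimulus while compounds were co-applied. After 6 hours at 37 C, luminescence was recorded to flag inhibitors of retinol signaling.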

[5] = qHTS assay to identify small molecule agonists of the retinoic acid receptor (RAR) signaling pathway (AID 1159553); details: C3RL4 RARE luciferase reporter, agonist, 6 h; series mostly up to 73.3 µM
Outline: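 Luminescence from a RARE-driven luciferase reporter in C3RL4 cells served as the read-out, measured after 30 min with detection reagent at room temperature. Compounds in DMSO were applied for 6 hr at 37 C following overnight seeding.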

[6] = qHTS assay to identify small molecule antagonists of the estrogen related receptor (ERR) signaling pathway - cell viability counter screen (AID 1224818); details: ERR reporter cell line viability counter screen; series mostly up to 46.1 µM;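 further: viability measured after 17.5 h of compound exposure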
Outline: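 Multiplexed counter screen to separate cytotoxic compounds from true ERR modulators. ERR cells received DMSO-dissolved compounds after a 6 h pre-incubation, were exposed 17.5 h at 37 C, then assayed with CellTiter-Fluor fluorescence.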

[7] = qHTS assay to identify small molecule antagonists of the estrogen related receptor signaling pathway with the pleiotropic PPARgamma coactivator (PGC) cell viability counter screen (AID 1224822;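 further: viability read after 17.5 h compound exposure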); details: ERR/PGC reporter cell line viability counter screen; series mostly up to 46.1 µM
Outline: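 Cells: PGC/ERR, 2,000/well, 1536-well format. Pre-incubation 6 h, 37 C/5% CO2. Compound exposure 17.5 h, 37 C. Detection: CellTiter-Fluor, 30 min, fluorescence.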

[8] = qHTS assay to identify small molecule antagonists of the estrogen related receptor (ERR) signaling pathway (AID 1224819;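 further: luminescence from an ERR-driven luciferase reporter measured with One-Glo reagent; nearly all actives have a fitted effect of over 50% in size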); details: ERR reporter cell line, luciferase inhibition; series mostly up to 46.1 µM
Outline: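 Seed ERR cells 2,000/well; rest 6 h at 37 C/5% CO2; pin compounds in DMSO; incubate 18 h at 37 C; add One-Glo; wait 30 min at room temperature; measure luminescence.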

[9] = qHTS assay to identify small molecule agonists of the estrogen related receptor (ERR) signaling pathway (AID 1224820); details: ERR reporter cell line, luciferase agonist mode; series mostly up to 46.1 µM
Outline: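 Cells: ERR line from NTP, 2,000/well. Pre-incubation 6 h, 37 C/5% CO2. Compound (DMSO) pin transfer, 18 h 37 C. One-Glo, 30 min RT, luminescence.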

[10] = system: estrogen-related receptor alpha (ERRalpha) with PGC-1alpha coactivator, human; experiment: qHTS assay to identify small molecule antagonists of the estrogen related receptor signaling pathway with the pleiotropic PPARgamma coactivator (PGC) (AID 1224821; calls by dose curve;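 further: lower luminescence signal means antagonism of PGC/ERR signalling; nearly all actives have a fitted effect of over 50% in size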); details: ERR/PGC reporter cell line, luciferase, antagonist mode; series mostly up to 46.1 µM
Outline: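 Luminescent read-out (One-Glo, 30 min at room temperature) following 18 h treatment of PGC/ERR cells at 37 C with compounds delivered in DMSO. Cells had settled 6 h at 37 C/5% CO2 before dosing.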
On the % scale 0 is the no-effect control and ±100 the full control effect.

NS(=O)(=O)c1cc2c(cc1Cl)CN(C1CCCCC1)C2=O
inactive: Potency [1] | outcome [2] | outcome [3] | outcome [4]

CC(C)(C)c1cc(CCC(=O)NN)cc(C(C)(C)C)c1O
inactive: Potency [1] | outcome [2] | outcome [3] | outcome [4]

CC(C)(C)c1nnc(NS(=O)(=O)c2ccc(N)cc2)s1
inactive: Potency [1] | outcome [2] | outcome [3]

CC(=O)c1ccc2c(c1)Cc1ccccc1-2
inactive: Potency [1] | outcome [2] | outcome [3] | outcome [4]

CCCC/C=C\CCCCCCCCCC=O
inactive: Potency [1] | outcome [2] | outcome [3]

COCCOCCOCCOCCOCCO
inactive: Potency [1] | outcome [2] | outcome [3]

NS(=O)(=O)c1ccc(NC(=O)CCC(=O)O)cc1
inactive: Potency [1] | outcome [2] | outcome [3]

CCCCCCCC/C=C\CCCCCCCC(=O)OCCCC
inactive: activation [1] 2.43% [at 15.8 µM] | activity change, negative = cytotoxicity [2] 1.56% [at 15.8 µM] | activity change, negative = cytotoxicity [3] -0.376% [at 19 µM]

C[Si](C)=O
inactive: activation [1] 8.36% [at 6.98 µM] | activity change, negative = cytotoxicity [2] 0.062% [at 6.97 µM] | activity change, negative = cytotoxicity [3] 3.8% [at 8.39 µM]

CC1COc2ccccc2N1 (centres undefined)
inactive: Potency [1] | outcome [2] | outcome [3] | outcome [4]

BrCCCCCBr
inactive: Potency [1] | outcome [2] | outcome [3]

C=C(C)C1CCC(C)(O)CC1 (centres undefined)
inactive: Potency [1] | outcome [2] | outcome [3]

C[C@H](CCC(=O)O)[C@H]1CC[C@H]2[C@@H]3C(=O)C[C@@H]4CC(=O)CC[C@]4(C)[C@H]3CC(=O)[C@]12C
inactive: Potency [1] | outcome [2] | outcome [3]

CC(=O)NCc1c(I)c(NC(C)=O)c(I)c(C(=O)O)c1I
inactive: Potency [1] | outcome [2] | outcome [3]

O=C(CCN1CCN(CCO)CC1)N1c2ccccc2Sc2ccc(C(F)(F)F)cc21
inactive: Potency [1] | outcome [2] | outcome [3]

Cc1ccc2c(c1)OCC(=O)CO2
inactive: Potency [1] | outcome [2] | outcome [3] | outcome [4]

CCCCCOC(=O)CCC
inactive: Potency [1] | outcome [2] | outcome [3] | outcome [4]

COC(=O)c1ccccc1C(=O)c1ccc(OCCN2CCCCC2)cc1
inactive: Potency [1] | outcome [2] | outcome [3]

COP(=O)(OC)OC(c1ccc(Cl)cc1)P(=O)(OC)OC (centres undefined)
inactive: Potency [1] | outcome [2] | outcome [3] | outcome [4]

Nc1ccc2cc(S(=O)(=O)O)cc(O)c2c1
inactive: Potency [1] | outcome [2] | outcome [3] | outcome [4]

COc1ccc2nc(SCc3ncc(C)c(OC)c3C)[nH]c2c1
inactive: Potency [1] | outcome [2] | outcome [3] | outcome [4]

CC(CC=O)CCCC(C)(C)O (centres undefined)
inactive: Potency [1] | outcome [2] | outcome [3] | outcome [4]

O=C(O)C(=O)Cc1ccccc1
inactive: Potency [1] | outcome [2] | outcome [3] | outcome [4]

CCCCCCCCSCC
inactive: Potency [1] | outcome [2] | outcome [3]

CC(CO)c1ccccc1 (centres undefined)
inactive: Potency [1] | outcome [2] | outcome [3]

CCO[Si](CCCS)(OCC)OCC
inactive: Potency [1] | outcome [2] | outcome [3] | outcome [4]

COc1cc(N)ccc1C
inactive: Potency [1] | outcome [2] | outcome [3] | outcome [4] | Potency [5]

FC(F)(F)c1ccccc1-n1ccnc1
inactive: Potency [1] | outcome [2] | outcome [3] | Potency [5] | outcome [6] | outcome [7]

CCCCCCCCCCl
inactive: Potency [1] | outcome [2] | outcome [3] | outcome [4] | Potency [5]

CC(CN)CC(C)(C)CCN (centres undefined)
inactive: Potency [1] | outcome [2] | outcome [3] | outcome [4] | Potency [5]

Cc1cc(C(C)(C)C)c(O)c(C)c1CC1=NCCN1
inactive: Potency [1] | outcome [2] | outcome [3] | outcome [6] | outcome [7]

O=S(O)(O)=S
inactive: activation [1] 4.57% [at 6.98 µM] | activity change, negative = cytotoxicity [2] 0.418% [at 6.97 µM] | activity change, negative = cytotoxicity [3] 0.445% [at 8.39 µM] | activation [5] -0.738% [at 8.36 µM]

CC(C)NCC(O)COc1cccc2[nH]ccc12 (centres undefined)
inactive: Potency [1] | outcome [2] | outcome [3] | outcome [6] | outcome [7]

NC(CO)C(=O)NNCc1ccc(O)c(O)c1O (centres undefined)
inactive: Potency [1] | outcome [2] | outcome [3] | outcome [6] | outcome [8] | outcome [9] | outcome [10] | outcome [7]

O=C1c2cccc3c2[C@H](CCC3)CN1[C@@H]1CN2CCC1CC2
inactive: Potency [1] | outcome [2] | outcome [3] | outcome [4] | Potency [5]

O=C(NCCN1CCOCC1)c1ccc(Cl)cc1
inactive: Potency [1] | outcome [2] | outcome [3] | outcome [4] | outcome [6] | outcome [8] | outcome [10] | outcome [7]

COCCOC(=O)C1=C(C)NC(C)=C(C(=O)OC(C)C)C1c1cccc([N+](=O)[O-])c1 (centres undefined)
inactive: Potency [1] | outcome [2] | outcome [3] | outcome [6]

COc1ccc2c(c1)C(=O)N(CCc1ccc(S(=O)(=O)NC(=O)NC3CCCCC3)cc1)C(=O)C2(C)C
inactive: Potency [1] | outcome [2] | outcome [3] | Potency [5]
